Assay outcomes: PubChem BioAssay, National Center for Advancing Translational Sciences (NCATS)
Six1-Eya2 inh: inhibitors of human Six1/Eya2 interaction | 360,000 tested, 0.56% active | AlphaScreen GST-Six1/His-Eya2 binding, biochemical; active compounds read low | Q15475+O00167 | activity change, % (concentration not given with the values) | AID 651725; in the data active = activity change below about -65%; inconclusive = mostly about -30% to -63%
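Six1/Eya2 binding was read as AlphaScreen signal after compounds were pinned into GST-Six1 plus His-tagged Eya2 (5X stock 250/500 nM) in pH 8.0 Tris/NaCl/TCEP buffer, beads added, then incubated 1 h, 37 C, dark.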
CtBP-E1A inh: inhibitors of CtBP/E1A interaction | AlphaScreen GST-E1A/His-CtBP binding, 1536-well; active compounds read low | activity change, % (test concentration not listed) | 340,000 tested, 0.49% active; in the data active = activity change below about -65%; inconclusive = mostly about -30% to -63%
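Protein mix (5X: 125 nM each GST-E1A, His-CtBP) was incubated with pinned compound 2 h at 37 deg C in dark, in 50 mM Tris pH 8.0 buffer with 300 mM NaCl. Glutathione donor and nickel acceptor beads followed; AlphaScreen signal read after 1 h.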
G9a inh: G9a (human) methyltransferase inhibition; Q96KQ7; 350,000 tested, 8.8% active; Potency, µM (titrated, usually from 102 µM), most hits filed as inhibitors; G9a H3K9 monomethylation, AlphaScreen, 2 h; also: nearly all actives have a fitted effect of over 75% in size
Target sequence (Q96KQ7 913-1193 limits assumed): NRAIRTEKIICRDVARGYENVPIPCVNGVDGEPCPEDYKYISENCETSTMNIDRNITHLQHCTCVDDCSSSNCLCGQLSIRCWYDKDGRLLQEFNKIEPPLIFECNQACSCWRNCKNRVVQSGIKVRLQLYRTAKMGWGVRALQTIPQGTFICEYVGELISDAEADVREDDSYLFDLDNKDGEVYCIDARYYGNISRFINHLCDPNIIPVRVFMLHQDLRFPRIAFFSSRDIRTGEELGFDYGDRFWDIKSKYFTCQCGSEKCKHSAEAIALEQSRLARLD
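Enzyme 20 nM + cpd, 15 min RT; add b-H3K9 pep 500 nM / SAM 20 uM; 2 h RT; anti-H3K9me1 Ab 0.5 ug/mL + SA donor / anti-rabbit acceptor beads 20 ug/mL each, 10 min; AlphaScreen read.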
JMJD2A Tudor: inhibitors of human JMJD2A Tudor domain. O75164. AlphaScreen JMJD2A-Tudor / H3K4me3 peptide binding. Potency, µM (doses to about 114 µM), actives largely listed as inhibitors. 390,000 tested, 4.4% active; also: nearly all actives have a fitted effect of over 50% in size
BAZ2B inh: inhibitors of human BAZ2B bromodomain | Q9UIF8 | AlphaScreen BAZ2B-H3K14Ac peptide displacement | Potency, µM (doses to about 114 µM), actives largely listed as inhibitors | 360,000 tested, 4.4% active | AID 504333; also: nearly all actives have a fitted effect of over 60% in size
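AlphaScreen luminescence quantifies BAZ2B engagement of H3K14Ac peptide; the protein and biotinylated peptide are both at 50 nM final, buffer PBS pH 7.4 with 0.01% Tween-20, all steps at room temperature.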
HP1b chromo inh: inhibitors of HP1-beta chromodomain binding to methylated histone tails | P83916 | AlphaScreen HP1-beta / biotin-H3K9me3 peptide binding | Potency, µM (doses to about 114 µM), hits mostly inhibitors | 390,000 tested, 0.56% active | AID 540317; also: nearly all actives have a fitted effect of over 70% in size
Target sequence (P83916 whole entry, looked up): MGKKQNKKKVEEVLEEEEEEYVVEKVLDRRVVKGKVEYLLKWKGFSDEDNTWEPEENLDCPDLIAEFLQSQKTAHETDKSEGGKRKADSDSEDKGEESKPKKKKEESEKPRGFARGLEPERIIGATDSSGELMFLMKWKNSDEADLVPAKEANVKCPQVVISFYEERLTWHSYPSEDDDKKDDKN
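AlphaScreen: HP1-beta (50 nM) preformed 30 min with biotin-H3(1-18)K9me3 peptide (50 nM) in PBS pH 7.4, 0.01% Tween-20. Compound added for 30 min at RT, then streptavidin donor/nickel chelate acceptor beads (10 ug/mL) for 30 min.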
Each line names hits and unclear results; the compound was inactive in the other large screens. Rows were chosen to be rich in hits. Some 10% of all compounds tested hit in one or more screens of this group. Unless noted, calls follow the shape of the dose curve; as a rule, active = well fitted inhibition curve with a large enough effect; inconclusive = small, poorly fitted or top-dose-only effect; inactive = no such curve, though single readings can be large or run the other way.

CCN(CC)c1ccc(/C=N/N2CCOCC2)cc1	G9a inh 11µM, JMJD2A Tudor inconclusive, BAZ2B inh inconclusive, HP1b chromo inh inconclusive
Cc1cc2cc(CNC(=S)Nc3ccc(OC(F)F)cc3)ccc2[nH]1	JMJD2A Tudor inconclusive, BAZ2B inh 45µM
Cc1ccccc1NC(=O)CSc1nc(-c2ccccc2)cn1-c1ccccc1F	G9a inh 11µM, JMJD2A Tudor inconclusive, BAZ2B inh inconclusive (no result: Six1-Eya2 inh, CtBP-E1A inh)
CS(=O)(=O)n1nc(-c2ccco2)nc1NCc1ccccc1Cl	none (no result: Six1-Eya2 inh, CtBP-E1A inh)
CC1CCCC(NC(=O)NC(=O)COC(=O)C2=NN(c3ccccc3)C(=O)CC2)C1C (centres undefined)	G9a inh 10µM
C/C=C/c1ccc(OCC(=O)O)c(OC)c1	none
Cc1ccc2nc(SCC(=O)Nc3c(F)cccc3F)[nH]c2c1	none
Cc1ccc(N2C(=O)C(Cl)=C(N3CCOCC3)C2=O)cc1Cl	JMJD2A Tudor inconclusive
Cc1cc(-c2ccccc2)c2ccc(NC(=O)C(C)(C)C)nc2n1	G9a inh inconclusive (no result: CtBP-E1A inh)
COc1ccccc1C(CNC(=O)c1ccc(S(=O)(=O)NCc2ccco2)cc1)N(C)C (centres undefined)	none
CC1(C)CC(=O)c2c(oc3cc(O)c(O)cc23)C1	G9a inh 3.5µM, JMJD2A Tudor 14µM
COc1ccc(/C=N\NC(=O)c2ccc([N+](=O)[O-])cc2)cc1COc1c(F)c(F)cc(F)c1F	G9a inh 63µM
Cc1ccc2c(CC(=O)N(Cc3ccc(N(C)C)cc3)Cc3ccco3)coc2c1C	G9a inh 8.9µM, JMJD2A Tudor 13µM, BAZ2B inh 8.9µM, HP1b chromo inh inconclusive (no result: Six1-Eya2 inh, CtBP-E1A inh)
O=c1c2oc3ccccc3c2n(Cc2ccccc2F)c(=O)n1Cc1ccco1	none (no result: Six1-Eya2 inh, CtBP-E1A inh)
CCCn1c(Cc2ccccc2)n[nH]c1=S	G9a inh inconclusive, JMJD2A Tudor 7.08µM
CCc1nn(CCCC(=O)N2CCN(c3cccc(C)c3C)CC2)c(=O)c2cc3occc3n12	G9a inh 70.8µM, BAZ2B inh inconclusive (no result: CtBP-E1A inh)
O=C1NC(=S)N/C1=C\c1ccc(N2CCOCC2)cc1	G9a inh inconclusive, JMJD2A Tudor 20µM (no result: CtBP-E1A inh)
CC[C@H](C)[C@@H](CN[C@H](C)CNC)NCCC(c1ccccc1)c1ccccc1	G9a inh 45µM
[O-]/C(=C(\C(=S)NCc1ccccc1)[n+]1ccccc1)c1ccc(Cl)cc1	G9a inh 22µM, JMJD2A Tudor inconclusive, HP1b chromo inh inconclusive
O=C(Cc1ccc([N+](=O)[O-])cc1)Nc1ccc(Cl)cc1	G9a inh 39.8µM
Oc1ccccc1C(Nc1nccs1)c1ccc2cccnc2c1O (centres undefined)	Six1-Eya2 inh -77.1, CtBP-E1A inh -93.4, JMJD2A Tudor 35.5µM, BAZ2B inh 28.2µM (no result: G9a inh)
CCc1ccc(N2C(=O)C3C4CCC(C4=C(C)C)C3C2=O)cc1 (centres undefined)	none
O=C(CSC1=Nc2ccccc2C2=NC(CC(=O)N3CCN(c4ccccc4)CC3)C(=O)N12)NCC1CCCO1 (centres undefined)	G9a inh 50.1µM
O=C(Nc1ccccc1C(=O)NC(Cc1ccccc1)C(=O)O)c1ccco1 (centres undefined)	none (no result: CtBP-E1A inh)
COC(=O)C1=C(C)NC(=O)/C1=C\c1cc(C)n(-c2ccccc2C)c1C	G9a inh 45µM, JMJD2A Tudor 45µM, BAZ2B inh 45µM
C/C(=N/Nc1ncc(Br)cn1)c1ccc([N+](=O)[O-])cc1	none
CC(C)(C)n1nc2c(c1NC(=O)c1ccccc1C(F)(F)F)CS(=O)(=O)C2	none
Cc1nn(C(C)C(=O)NCCc2ccco2)c(=O)c2nn(-c3ccccc3)c(C)c12 (centres undefined)	JMJD2A Tudor 79µM
CCOC(=O)c1[nH]c2c(c1Cc1ccccc1)C(=O)CC(c1ccc(C(C)(C)C)cc1)C2 (centres undefined)	none (no result: Six1-Eya2 inh, CtBP-E1A inh)
